Values joined by “and” are separate entries in the source; they are usually repeats but may differ in a detail not shown here. Equal values may be shown once. Inconclusive results are not listed. A structure can be active in one record and inactive in another. Active and inactive are the calls of the source. The calls were made as follows: active = hit-call score of the fitted dose curve at least 0.9, where 1 is the maximum; inconclusive = response in the unintended direction; inactive = score below 0.9.
test: CCTE_Shafer_MEA_dev_bursting_electrodes_number: CCTE's Neural Network Formation Assay for Number of Bursting Electrodes, Shafer Lab (AID 2284043)
Description: CCTE_Shafer_MEA_dev assay is conducted using Axion Biosystems 48 well microelectrode array (MEA) plates and Maestro recording system. Each well of the MEA plate contains a grid of 16 microelectrodes embedded in the culture surface. Electrically active cells, such as neurons, can be cultured over the electrodes, and electrical activity in these cells can be recorded extracellularly. The spontaneous firing of neurons is captured from each electrode on a microsecond timescale providing both temporally and spatially precise data. […] The CCTE_Shafer_MEA_dev assay uses primary cultures of rat cortical neurons. Recordings are made on days post-plating 5, 7, 9 and 12. As these cultures mature over time, neural networks develop functional activity and form cohesive networks in which electrical activity can be highly coordinated. CCTE_Shafer_MEA_dev_bursting_electrodes_number is 1 of 19 assay components of the CCTE_Shafer_MEA_dev assay. It measures the number of electrodes in a well with a burst rate of at least 1 burst (temporally-clustered group of action potential firing) every 2 minutes during a recording in a microelectrode array (MEA) using Axion Biosystems Maestro 768 channel amplifier with the AxIS adaptive spike detector. To collapse across multiple recordings made on days post-plating 5, 7, 9 and 12, the trapezoidal area-under-the-curve of the component is calculated.Data from the assay component CCTE_Shafer_MEA_dev_bursting_electrodes_number was analyzed into 1 assay endpoint. This assay endpoint, CCTE_Shafer_MEA_dev_bursting_electrodes_number, was analyzed in the negative analysis fitting direction relative to DMSO as the negative control and baseline of activity. Using a type of functional reporter, gain or loss-of-signal activity can be used to understand electrical activity.
On the day prior to culture, each well was coated thoroughly with 150 uL of 0.05% polyethyleneimine (PEI, Sigma Cat P3143) in 50 mM HEPES (Sigma Cat H7523) at a pH of 8. The plate was incubated at 37C for one hour. PEI was rinsed out with 500 uL of sterile water three times. Plates were stored at 4C until the day of culture. This culture was plated at a seeding density of 1.5 x 10^5 cells/well on a 48-well MEA plate, prepared as described above. Cells were administered via a 25 uL media/laminin ([…]; Sigma Cat L2020-1MG) drop directly onto the microelectrode array, as adding the cells with the laminin results in better attachment than pre-coating with laminin. After 2 hours, an additional 475 uL of cortical media was added and the cells returned to the incubator. Exposure starts at day 0 of plating and is continued over twelve days of network development until the experiment is terminated. Cells are fed with fresh medium on DIV 5 and 9, following the recordings on those days. The entire volume of media in the well is exchanged and any vehicle or compound treatment is renewed. Complete details are found in OP-NHEERL/ISTD/SBB/TJS/2015-03-r0 (available on request, email shafer.tim@epa.gov). Measurement of the electrical activity is non-invasive, and recordings can be made from the same plate over multiple different days of the culture. In cortical neurons, this allows for the measurement of extracellular action potentials over the period during which networks form in the MEA plate.

**Q.** What does the source list for `CCCCC(CC)COC(=O)c1ccccc1C(=O)OCC(CC)CCCC` (stereo unspecified)?
**A.** outcome: inactive; AC50: 7.91 µM (active) and 6.07 µM (active)

**Q.** Which AC50 does the source give for `Cc1c(F)c(F)c(COC(=O)C2C(/C=C(\Cl)C(F)(F)F)C2(C)C)c(F)c1F` (stereo unspecified) here?
**A.** The AC50 was 2.72 µM (active).

**Q.** With `C=CC1(C)OC(=O)N(c2cc(Cl)cc(Cl)c2)C1=O` (stereo unspecified) as the molecule, how does the AC50 read?
**A.** Its AC50 is 21.6 µM (active).

**Q.** For `CCCCNC(=O)OCC#CI`, which AC50 is on record?
**A.** Its AC50 is 3.82 µM (active) and 1.48 µM (active).

**Q.** With `COP(N)(=O)SC` (stereo unspecified) as the molecule, how does the AC50 read?
**A.** The AC50 was 0.0901 µM (active).

**Q.** Which outcome does the source give for `COP(=S)(OC)Oc1nc(Cl)c(Cl)cc1Cl` here?
**A.** The outcome was “inactive”.

**Q.** With `COC(=O)N(OC)c1ccccc1COc1ccn(-c2ccc(Cl)cc2)n1` as the molecule, how does the AC50 read?
**A.** The AC50 was 123 nM (active) and 13 nM (active).

**Q.** Which AC50 does the source give for `CCCCNC(=O)n1c(NC(=O)OC)nc2ccccc21` here?
**A.** The AC50 was 15 µM (active).

**Q.** For `CO/C=C(/C(=O)OC)c1ccccc1Oc1cc(Oc2ccccc2C#N)ncn1`, which AC50 is on record?
**A.** Its AC50 is 1.42 µM (active) and 912 nM (active).

**Q.** Which AC50 does the source give for `CCOC(=O)CC(SP(=S)(OC)OC)C(=O)OCC` (stereo unspecified) here?
**A.** Its AC50 is 14.9 µM (active) and 4.64 µM (active).

**Q.** Which AC50 does the source give for `C=CCC1=C(C)C(OC(=O)C2C(C=C(C)C)C2(C)C)CC1=O` (stereo unspecified) here?
**A.** The AC50 was 5.72 µM (active) and 14.8 µM (active).

**Q.** For `CC(C)(C)c1ccc(CSc2cnn(C(C)(C)C)c(=O)c2Cl)cc1`, which AC50 is on record?
**A.** The AC50 was 0.00281 µM (active).

**Q.** With `C=CCC1=C(C)[C@@H](OC(=O)[C@@H]2[C@@H](C=C(C)C)C2(C)C)CC1=O` as the molecule, how does the AC50 read?
**A.** The AC50 was 10 µM (active).

**Q.** With `COc1ccc(C(c2ccc(OC)cc2)C(Cl)(Cl)Cl)cc1` as the molecule, how does the AC50 read?
**A.** Its AC50 is 6.57 µM (active).

**Q.** With `CCNc1nc(Cl)nc(NC(C)C)n1` as the molecule, how does the outcome read?
**A.** The outcome was “inactive”.

**Q.** With `CCOc1cc(Oc2ccc(C(F)(F)F)cc2Cl)ccc1[N+](=O)[O-]` as the molecule, how does the AC50 read?
**A.** Its AC50 is 5.27 µM (active).

**Q.** Which outcome does the source give for `N#Cc1nn(-c2c(Cl)cc(C(F)(F)F)cc2Cl)c(N)c1S(=O)C(F)(F)F` (stereo unspecified) here?
**A.** The outcome was “inactive”.

**Q.** For `CN(C)C(=S)SSC(=S)N(C)C`, which AC50 is on record?
**A.** Its AC50 is 0.00933 µM (active).

**Q.** Which AC50 does the source give for `CCCCOC(=O)c1ccccc1C(=O)OCCCC` here?
**A.** Its AC50 is 78.4 µM (active).

**Q.** Which AC50 does the source give for `Cc1ccc(-c2c(Cl)nc(C#N)n2S(=O)(=O)N(C)C)cc1` here?
**A.** The AC50 was 22.3 µM (active).

Reference: PubChem BioAssay (EPA / NIEHS)
